According to PubChem BioAssay (NCI):
The panel holds about 79,000 compounds, 15% with a hit somewhere; the sample as a whole holds those more often. The source made the active and inactive calls. No stated cut-off is given here; in the data, active means growth inhibition above about 70%; inactive means the rest.

Assays:
[1] = NCI Yeast Anticancer Drug Screen. Data for the rad52 strain (AID 147);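 further: 0% = growth of vehicle-treated control cultures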; settings: S. cerevisiae rad52 mutant growth inhibition, active compounds read high
In short: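 Vehicle-treated cultures served as the reference for growth inhibition of compound-exposed yeast bearing a DNA repair mutation.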

[2] = NCI Yeast Anticancer Drug Screen. Data for the wt1 strain (AID 149);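 further: 0% = growth of vehicle-treated wt1 cultures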; settings: S. cerevisiae wt1 strain (SPY 50644) growth inhibition, active compounds read high
In short: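 Measured: growth of wt1 yeast under compound versus vehicle treatment, reported as inhibition.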

[3] = NCI Yeast Anticancer Drug Screen. Data for the rad50EPP+ strain (AID 151);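 further: 0% = growth of vehicle-treated control cultures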; settings: S. cerevisiae rad50 mutant strain, active compounds read high
In short: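 In this screen, rad50EPP+ yeast were exposed to compounds. Growth inhibition was scored against vehicle-treated controls.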

[4] = NCI Yeast Anticancer Drug Screen. Data for the mgt1 strain (AID 153); settings: S. cerevisiae mgt1 mutant growth inhibition, active compounds read high
In short: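 mgt1 strain exposed; growth vs vehicle control recorded as inhibition.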

[5] = NCI Yeast Anticancer Drug Screen. Data for the rad50 strain (AID 155);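 further: 0% = growth of vehicle-only cultures of the same strain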; settings: S. cerevisiae rad50 strain growth inhibition, active compounds read high
In short: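 Growth of the mutant yeast was measured after compound exposure and referenced to vehicle-treated cultures.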

[6] = NCI Yeast Anticancer Drug Screen. Data for the mec2-1 strain (AID 157); settings: S. cerevisiae mec2-1 strain, active compounds read high
In short: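 Vehicle-treated cultures served as reference for growth inhibition of compound-exposed mec2-1 yeast.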

[7] = NCI Yeast Anticancer Drug Screen. Data for the rad14 strain (AID 159);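 further: 0% = growth of vehicle-treated control cultures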; settings: S. cerevisiae rad14 strain growth inhibition, active compounds read high
In short: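 Here, inhibition of yeast growth was measured after compound exposure, using a strain with a genetic defect in DNA damage repair and vehicle-treated cultures as the reference.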

[8] = NCI Yeast Anticancer Drug Screen. Data for the sgs1 mgt1 strain (AID 161);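 further: 0% = growth of cultures given vehicle only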; settings: S. cerevisiae sgs1 mgt1 strain, active compounds read high
In short: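 Mutant yeast exposed to compound; growth scored against vehicle-only wells.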

[9] = NCI Yeast Anticancer Drug Screen. Data for the CLN2oe strain (AID 163);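 further: 0% = growth of vehicle-only control cultures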; settings: S. cerevisiae CLN2oe strain, active compounds read high
In short: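 Inhibition relative to vehicle-treated yeast is reported. Cells: strain with genetic alteration in cell-cycle control, grown with compound.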

[10] = NCI Yeast Anticancer Drug Screen. Data for the cln2 rad14 strain (AID 165);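 further: 0% = growth equal to vehicle treated cultures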; settings: S. cerevisiae cln2 rad14 strain, active compounds read high
In short: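 Each compound was tested on cln2 rad14 yeast. Inhibition of growth was calculated against vehicle-exposed controls.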

[11] = NCI Yeast Anticancer Drug Screen. Data for the bub3 strain (AID 167); settings: S. cerevisiae bub3 mutant strain, active compounds read high
In short: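 Whole-cell yeast assay. The mutant strain was incubated with compounds, and growth inhibition was determined by comparison with vehicle-treated cells.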

[12] = NCI Yeast Anticancer Drug Screen. Data for the wt2 strain (AID 169);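 further: 0% = growth of vehicle-treated yeast cultures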; settings: S. cerevisiae wt2 strain growth inhibition, active compounds read high
In short: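 Inhibition of yeast growth was determined after compound treatment, normalised to controls receiving only vehicle.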

[13] = NCI Yeast Anticancer Drug Screen. Data for the mlh1 strain (AID 171);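 further: 0% = growth of vehicle-treated control cultures of the same strain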; settings: S. cerevisiae mlh1 strain growth inhibition, active compounds read high
In short: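 Vehicle-normalised growth inhibition of a repair- or checkpoint-altered yeast strain following compound treatment.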

[14] = NCI Yeast Anticancer Drug Screen. Data for the sgs1 strain (AID 173);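 further: 0% = growth of vehicle-only control cultures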; settings: S. cerevisiae sgs1 mutant, active compounds read high
In short: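 Screen format: yeast with repair or checkpoint alterations, compound exposure, growth read relative to vehicle.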

[15] = NCI Yeast Anticancer Drug Screen. Data for the mlh1 rad18 strain (AID 175); settings: S. cerevisiae mlh1 rad18 strain growth inhibition, active compounds read high
In short: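 Vehicle-treated cultures served as the reference for growth inhibition in a yeast strain carrying DNA damage repair alterations exposed to each compound.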

[16] = at 5.0 µM (retest, dose inferred, filed as 0.5)
[17] = at 50.0 µM (retest, dose inferred, filed as 5.0)

Measured: growth inhibition

Nc1cc(N)c(N=Nc2cccc3c(S(=O)(=O)O)cccc23)cc1N=Nc1cc([N+](=O)[O-])ccc1O
active: [8]; [17] 84% | [10]; [17] 92% | [11]; [17] 79% | [11]; at 50.0 µM 70.8%
inactive: [1]; at 1.2 µM 32% | [1]; at 3.7 µM 26% | [1]; at 11.0 µM 17% | [1]; at 33.0 µM -23% | [1]; at 100.0 µM 56% | [2]; at 1.2 µM 7% | [2]; at 3.7 µM 13% | [2]; at 11.0 µM 7% | [2]; at 33.0 µM 8% | [2]; at 100.0 µM 19% | [3]; at 1.2 µM -11% | [3]; at 3.7 µM 3% | [3]; at 11.0 µM -4% | [3]; at 33.0 µM -4% | [3]; at 100.0 µM 38% | [4]; at 1.2 µM -19% | [4]; at 3.7 µM 8% | [4]; at 11.0 µM 9% | [4]; at 33.0 µM 12% | [4]; at 100.0 µM 65% | [5]; at 1.2 µM 15% | [5]; at 3.7 µM 10% | [5]; [16] 46% | [5]; at 11.0 µM 8% | [5]; at 33.0 µM 6% | [5]; [17] 61% | [5]; at 50.0 µM 38.5% | [5]; at 100.0 µM 54% | [6]; at 1.2 µM 1% | [6]; at 3.7 µM -11% | [6]; [16] 64% | [6]; at 11.0 µM -11% | [6]; at 33.0 µM -17% | [6]; [17] 69% | [6]; at 50.0 µM 4.9% | [6]; at 100.0 µM 17% | [7]; at 1.2 µM -17% | [7]; at 3.7 µM -22% | [7]; at 11.0 µM -19% | [7]; at 33.0 µM -18% | [7]; at 100.0 µM 47% | [8]; [16] -10% | [8]; at 50.0 µM 26.4% | [9]; at 1.2 µM 4% | [9]; at 3.7 µM 16% | [9]; at 11.0 µM -4% | [9]; at 33.0 µM -7% | [9]; at 100.0 µM -3% | [10]; [16] 33% | [10]; at 50.0 µM 42.5% | [11]; at 1.2 µM -6% | [11]; at 3.7 µM 6% | [11]; [16] 19% | [11]; at 11.0 µM 10% | [11]; at 33.0 µM 0% | [11]; at 100.0 µM 53% | [12]; at 1.2 µM -14% | [12]; at 3.7 µM -11% | [12]; at 11.0 µM -26% | [12]; at 33.0 µM 6% | [12]; at 100.0 µM 47% | [13]; at 1.2 µM -15% | [13]; at 3.7 µM -21% | [13]; at 11.0 µM -15% | [13]; at 33.0 µM -18% | [13]; at 100.0 µM 23% | [14]; at 1.2 µM -7% | [14]; at 3.7 µM 24% | [14]; at 11.0 µM 19% | [14]; at 33.0 µM 34% | [14]; at 100.0 µM 59% | [15]; [16] 52% | [15]; [17] 48% | [15]; at 50.0 µM 65.7%
